{
  "source": "PubChem BioAssay (NCI)",
  "note": "“And” between values parts separate entries of the source, which are not always exact repeats. Identical values can stand only once. Compounds without any hit were thinned out: in the full panel of roughly 83,000, 20% have a hit.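 Compound tested at a single concentration for 48 hours in 96-well plates; a percent growth value below 10 was scored as active.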 Values without a mark were called inactive. The source made the active and inactive calls.",
  "data": [
    {"test_system": "MDA-MB-468 breast", "assay": "NCI-60 one-dose screen, 48 h (100 = growth as untreated, 0 = no growth, -100 = all killed)", "conditions": "10 µM unless noted", "values": [
      {"smiles": "COC(=O)CC12CC(NC(=O)c3csc([C@@H](C[C@H](C(C)C)N(C)C(=O)[C@@H](NC(=O)[C@H]4CCCCN4C)C(C)C)OC(C)=O)n3)(C1)C2", "growth": "38.6%"},
      {"smiles": "CC1=CC(=Nc2ccc(N(CCCl)CCCl)cc2)C=C(C)C1=O", "growth": "-66.3% (active)"},
      {"smiles": "O=P(O)(Nc1ccccc1)Nc1ccccc1", "growth": "90.2%"},
      {"smiles": "COc1ccc(S(=O)(=O)Nc2c(/C=C\\c3cc(OC)c(OC)c(OC)c3)ccc(OC)c2O)cc1OC", "growth": "14.1%"},
      {"smiles": "O=CN1N=C(c2ccc3c(c2)OCO3)CC1c1sc(N(CCCl)CCCl)nc1Cl", "note": "(centres undefined)", "growth": "90.9%"},
      {"smiles": "N#C[Se]CCN1C(=O)C2C(C1=O)[C@H]1C=C[C@@H]2S1", "note": "(some centres undefined)", "growth": "-19.7% (active)"},
      {"smiles": "C[N+]1(CC#CC[N+]2(C)CCCC2)CCCC1", "growth": "98.6%"},
      {"smiles": "CCOP(=O)(OCC)C(=O)N(CC)CC", "growth": "90.3%"},
      {"smiles": "CC1=C(CN(O)C(N)=O)C2=C(C)C3(CC3)[C@@](C)(O)C(=O)C2=C1", "growth": "-69.1% (active)"},
      {"smiles": "C[C@]12CC[C@H]3[C@@H](CC[C@]4(O)C[C@@H](O[C@@H]5O[C@H](CO)[C@@H](O[C@@H]6OC[C@@H](O)[C@H](O)[C@H]6O)[C@H](O)[C@H]5O)CC[C@]34C=O)[C@@]1(O)CC[C@@H]2C1=CC(=O)OC1", "growth": "38.7%"},
      {"smiles": "COc1ccc(C(=O)c2cc(OC)c(OC)c(OC)c2)cc1OC(C)=O", "growth": "43.1%"},
      {"smiles": "Nc1ccc2c(c1)oc1ccccc12", "growth": "92.6%"},
      {"smiles": "CC(=O)O[C@@H]1C[C@H]2O[C@@H]3C=C(C)CC[C@]3(C)[C@]1(C)[C@]21CO1", "growth": "39.3%"},
      {"smiles": "Clc1ccc(SSC(Cl)(Cl)Cl)cc1", "growth": "104%"},
      {"smiles": "CN1CC2CCC(C1)C2=O", "growth": "106%"},
      {"smiles": "CC[C@H](C)[C@H](NC(=O)[C@H]1CCCCN1C)C(=O)N(C)[C@H](C(=O)NC12CC(C(=O)N[C@@H](Cc3ccccc3)C[C@H](C)C(=O)OC)(C1)C2)C(C)C", "growth": "116%"},
      {"smiles": "Cc1ccc(C(=O)NCCCOc2ccc(N3C(N)=NC(N)=NC3(C)C)cc2Cl)cc1S(=O)(=O)F", "growth": "123%"},
      {"smiles": "S=P(Nc1ccccc1)(Nc1ccccc1)c1ccccc1", "growth": "127%"},
      {"smiles": "CC[C@H](C)[C@H](NC(=O)[C@H]1CCCCN1C)C(=O)N(C)[C@H](C[C@@H](OC(C)=O)c1nc(C(=O)NC23C4C5C2C2C3C4C52C(=O)OC)cs1)C(C)C", "note": "(some centres undefined)", "growth": "-2.75% (active)"},
      {"smiles": "Cn1cc(-c2csc(-c3cn(CCN4CCOCC4)c4ccccc34)n2)c2cccnc21", "growth": "63.3%"},
      {"smiles": "CN1CCN(c2ccc([N+](=O)[O-])c3no[n+]([O-])c23)CC1", "growth": "-70.3% (active)"},
      {"smiles": "[Cl][Hg][c]1cc[c]([Hg][Cl])o1", "growth": "-0.231% (active)"},
      {"smiles": "N#Cc1ccc(Cl)cc1", "growth": "123%"},
      {"smiles": "CC(C)COC(C[N+](=O)[O-])C(Cl)(Cl)Cl", "note": "(centres undefined)", "growth": "112%"},
      {"smiles": "COc1cccc2c1C(=O)c1c(O)c3c(c(O)c1C2=O)CC(O)(/C(C)=N/NC(=O)CCC(=O)N/N=C(\\C)C1(O)Cc2c(O)c4c(c(O)c2C(OC2CC(N)C(O)C(C)O2)C1)C(=O)c1c(OC)cccc1C4=O)CC3OC1CC(N)C(O)C(C)O1", "note": "(centres undefined)", "growth": "-35.7% [5 µM] (active)"},
      {"smiles": "CC[C@@H](C)C(=O)O[C@H]1[C@H](O)[C@H]2[C@@H](CN3C[C@@H](C)CC[C@H]3[C@@]2(C)O)[C@@H]2C[C@]34O[C@]5(O)[C@@H](OC(=O)[C@@](C)(O)CC)CC[C@@]3(C)[C@@H]5[C@@H](OC(C)=O)[C@@H](OC(C)=O)[C@H]4[C@@]21O", "growth": "90.6%"},
      {"smiles": "CC(=O)O[C@H](C[C@H](C(C)C)N(C)C(=O)[C@@H](NC(=O)[C@H]1CCCCN1C)C(C)C)c1nc(C(=O)N[C@@H](Cc2ccccc2)C[C@H](C)C(=O)O)c(C)s1", "growth": "11.4%"},
      {"smiles": "O=[N+]([O-])c1cc(I)cc([N+](=O)[O-])c1", "growth": "88.2%"},
      {"smiles": "CC1(C)CN=C(NN=C(/C=C/c2ccc(C(F)(F)F)cc2)/C=C/c2ccc(C(F)(F)F)cc2)NC1", "growth": "-84% (active)"},
      {"smiles": "CCOC(=O)c1ccccc1C(=O)OCC", "growth": "81%"},
      {"smiles": "COc1ccc(O)c2c(=O)c3c(OC)cc4c(c3oc12)[C@@H]1C=CO[C@@H]1O4", "growth": "-63.2% (active)"},
      {"smiles": "COc1ccc(C(=O)c2ccc([As]=O)cc2)cc1", "note": "(centres undefined)", "growth": "-74.8% (active)"},
      {"smiles": "O=C(CI)Nc1ccc(Br)cc1", "growth": "79.1%"},
      {"smiles": "COC(=O)[C@@]1(C)CC[C@]2(C)CC[C@]3(C)C4=CC(=O)c5c(cc(O)c(O)c5C)[C@]4(C)CC[C@@]3(C)[C@@H]2C1", "growth": "30.1%"},
      {"smiles": "NC(=O)C(Cl)Cl", "growth": "103%"},
      {"smiles": "COC(=O)[C@@H](C)C[C@H](Cc1ccccc1)NC(=O)c1csc([C@@H](C[C@H](C(C)C)N(C)C(=O)[C@H](C)NC(=O)[C@H]2CCCN2C)OC(C)=O)n1", "growth": "25.8%"},
      {"smiles": "O=c1[nH]c(=O)n(Cl)c(=O)n1Cl", "growth": "106% and 117%"},
      {"smiles": "C[C@]12CC[C@@H]3c4ccc(OC(=O)Cc5ccc(N(CCCl)CCCl)cc5)cc4CC[C@H]3[C@@H]1CC[C@@H]2OC(=O)Cc1ccc(N(CCCl)CCCl)cc1", "growth": "104%"},
      {"smiles": "NC(=O)CNc1ccc([As]=[As]c2ccc(NCC(N)=O)cc2)cc1", "note": "(centres undefined)", "growth": "-6.99% (active)"}
    ]}
  ]
}
